Data on 28 sequences can be found in the supplement of paper PMC12645437, “Orthogonal IMiD-Degron Pairs Induce Selective Protein Degradation in Cells” (ACS Chemical Biology, 2025).

This experiment addresses T1, CRBN, Q96SW2.
T1 chain: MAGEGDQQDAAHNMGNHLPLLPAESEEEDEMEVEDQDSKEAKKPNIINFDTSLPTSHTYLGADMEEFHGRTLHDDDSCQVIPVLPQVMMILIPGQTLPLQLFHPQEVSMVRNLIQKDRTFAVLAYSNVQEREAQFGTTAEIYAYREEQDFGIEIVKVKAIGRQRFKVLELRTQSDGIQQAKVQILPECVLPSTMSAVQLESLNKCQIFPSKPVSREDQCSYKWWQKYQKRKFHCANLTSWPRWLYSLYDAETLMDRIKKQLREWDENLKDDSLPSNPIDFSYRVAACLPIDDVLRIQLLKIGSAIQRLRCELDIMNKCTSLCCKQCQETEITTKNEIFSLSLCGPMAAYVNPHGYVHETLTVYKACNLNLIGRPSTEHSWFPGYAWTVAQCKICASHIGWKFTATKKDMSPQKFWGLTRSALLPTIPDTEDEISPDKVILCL
Description: log2 fold change of degron read counts, EGFP-low vs EGFP+ sorted cells (limma voom), compound-induced degradation; higher = more compound-induced degradation of the degron-EGFP fusion; degrons are variants of IKZF1/3 zinc finger 2; compound dose not given here. The note with it: Jurkat, 18 h.

Setting [1] is: compound: compound 19 (5-tert-butyl-thalidomide).
Setting [2] is: compound: compound 22 (5-morpholino-thalidomide).
The mark [3] stands for this setting: compound: compound 33 (diphenyl IMiD analogue).

In all, about 8,300 sequences were measured (“log2 fold change of degron read counts, EGFP-low vs EGFP+ sorted cells (limma voom), compound-induced degradation”: median about -1.1, highest 2% from about 3.2 on). This excerpt belongs to a sample that is enriched for the highest values.
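Also: pooled lentiviral library of zinc finger degron-EGFP fusions in mCherry-positive Jurkat cells, FACS-sorted after compound exposure, with degron abundance counted by next-generation sequencing.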

Take FICNQCGHNFTQKGNLLRHIKL [46F_47I_49N_50Q_52G_53H_54N_55F_67L_, Q9UKT9]: the “log2 fold change of degron read counts” value runs as follows: under setting [1], -2.7; under setting [2], -3.24; under setting [3], -2.97; (compound: thalidomide) -2.3.
The corresponding values for FICNQCGHQFTQKGNLLRHIKL [46F_47I_49N_50Q_52G_53H_54Q_55F_67L_, Q9UKT9] are -3.84, -3.33, -2.9 and -3.11.
Take FNCEICGAFFTQKGNLLRHIKL [46F_47N_49E_50I_52G_53A_54F_55F_67L_, Q9UKT9]: the “log2 fold change of degron read counts” value was 0.798 under setting [1], -1.38 under setting [2], -0.734 under setting [3] and -1.26 (compound: thalidomide).
The corresponding values for FACNICGAGFTQKGNLLRHIKL [46F_47A_49N_50I_52G_53A_54G_55F_67L_, Q9UKT9] are 1.91, 0.962, -0.444 and -0.984.
Turning to FWCEICGRHFTQKGNLLRHIKL [46F_47W_49E_50I_52G_53R_54H_55F_67L_, Q9UKT9], the “log2 fold change of degron read counts” value is 0.466 under setting [1], 0.665 under setting [2], 0.0348 under setting [3] and -0.898 (compound: thalidomide).
The corresponding values for FNCPICGRMFTQKGNLLRHIKL [46F_47N_49P_50I_52G_53R_54M_55F_67L_, Q9UKT9] are -0.587, -0.626, -0.159 and -0.181.
For FGCNQCGHNFTQKGNLLRHIKL [46F_47G_49N_50Q_52G_53H_54N_55F_67L_, Q9UKT9] the same measures were -2.02, -2.05, -2.04 and -1.85.
As for LLCPICGFHCTQKGNLLRHIKL [46L_47L_49P_50I_52G_53F_54H_55C_67L_, Q9UKT9], the “log2 fold change of degron read counts” value was -0.42 under setting [1], 0.0892 under setting [2], 1.25 under setting [3] and 1.51 (compound: thalidomide).
As to FICPICGHFFTQKGNLLRHIKL [46F_47I_49P_50I_52G_53H_54F_55F_67L_, Q9UKT9], the “log2 fold change of degron read counts” value by setting is: under setting [1], -1.6; under setting [2], -2.08; under setting [3], -1.13; (compound: thalidomide) -1.31.
LWCPICGFTCTQKGNLLRHIKL [46L_47W_49P_50I_52G_53F_54T_55C_67L_, Q9UKT9]: the “log2 fold change of degron read counts” value under setting [1] was determined as 3.24, the “log2 fold change of degron read counts” value under setting [2] was 3.71, the “log2 fold change of degron read counts” value under setting [3] turned out to be 3.05 and the “log2 fold change of degron read counts” value (compound: thalidomide) was 2.09.
As for LECEICGFTCTQKGNLLRHIKL [46L_47E_49E_50I_52G_53F_54T_55C_67L_, Q9UKT9], the “log2 fold change of degron read counts” value under setting [1] came to 0.26, the “log2 fold change of degron read counts” value under setting [2] was -0.872, the “log2 fold change of degron read counts” value under setting [3] stood at 1.66 and the “log2 fold change of degron read counts” value (compound: thalidomide) worked out at 2.87.
Take LYCPICGFTCTQKGNLLRHIKL [46L_47Y_49P_50I_52G_53F_54T_55C_67L_, Q9UKT9]: the “log2 fold change of degron read counts” value is 3.6 under setting [1], 3.63 under setting [2], 2.97 under setting [3] and 2.63 (compound: thalidomide).
LGCPICGFTCTQKGNLLRHIKL [46L_47G_49P_50I_52G_53F_54T_55C_67L_, Q9UKT9]: the “log2 fold change of degron read counts” value reads like this: under setting [1], 3.65; under setting [2], 2.87; under setting [3], 1.97; (compound: thalidomide) 1.36.
The corresponding values for LECPICGFTCTQKGNLLRHIKL [46L_47E_49P_50I_52G_53F_54T_55C_67L_, Q9UKT9] are 1.1, 0.00767, 2.64 and 3.38.
For the sequence LQCNQCGFICTQKGNLLRHIKL [46L_47Q_49N_50Q_52G_53F_54I_55C_67L_, Q9UKT9], the “log2 fold change of degron read counts” value reads like this: under setting [1], -2.79; under setting [2], -2.4; under setting [3], -2.23; (compound: thalidomide) -0.473.
In the case of FVCNQCGRTFTQKGNLLRHIKL [46F_47V_49N_50Q_52G_53R_54T_55F_67L_, Q9UKT9], the “log2 fold change of degron read counts” value runs as follows: under setting [1], -2.81; under setting [2], -2.9; under setting [3], -2.85; (compound: thalidomide) -2.6.
Consider FACDQCGAIFTQKGNLLRHIKL [46F_47A_49D_50Q_52G_53A_54I_55F_67L_, Q9UKT9], for which the “log2 fold change of degron read counts” value by setting is: under setting [1], -1.3; under setting [2], -2.79; under setting [3], -2.17; (compound: thalidomide) -2.61.
In the case of FECEICGHHFTQKGNLLRHIKL [46F_47E_49E_50I_52G_53H_54H_55F_67L_, Q9UKT9], the “log2 fold change of degron read counts” value is -3.57 under setting [1], -3.77 under setting [2], -3.12 under setting [3] and -3.14 (compound: thalidomide).
The corresponding values for FWCPICGRHFTQKGNLLRHIKL [46F_47W_49P_50I_52G_53R_54H_55F_67L_, Q9UKT9] are 0.105, 0.12, -0.0382 and -0.795.
On to FTCNQCGANFTQKGNLLRHIKL [46F_47T_49N_50Q_52G_53A_54N_55F_67L_, Q9UKT9], for which the “log2 fold change of degron read counts” value under setting [1] is -2.31, the “log2 fold change of degron read counts” value under setting [2] was -1.9, the “log2 fold change of degron read counts” value under setting [3] is -1.02 and the “log2 fold change of degron read counts” value (compound: thalidomide) was -1.51.
The corresponding values for FCCEQCGAQFTQKGNLLRHIKL [46F_47C_49E_50Q_52G_53A_54Q_55F_67L_, Q9UKT9] are -0.606, -1.61, 0.54 and -0.701.
For FFCDVCGAGFTQKGNLLRHIKL [46F_47F_49D_50V_52G_53A_54G_55F_67L_, Q9UKT9] the same measures were 2.13, 0.815, -0.261 and -2.07.
With FICEICGRFFTQKGNLLRHIKL [46F_47I_49E_50I_52G_53R_54F_55F_67L_, Q9UKT9], the “log2 fold change of degron read counts” value by setting is: under setting [1], -1.91; under setting [2], -1.81; under setting [3], -0.249; (compound: thalidomide) -0.59.
For FRCNICGAFFTQKGNLLRHIKL [46F_47R_49N_50I_52G_53A_54F_55F_67L_, Q9UKT9], the “log2 fold change of degron read counts” value reads like this: under setting [1], -1.52; under setting [2], -1.67; under setting [3], -0.33; (compound: thalidomide) 0.791.
For FTCEQCGATFTQKGNLLRHIKL [46F_47T_49E_50Q_52G_53A_54T_55F_67L_, Q9UKT9] the same measures were -2.43, -0.729, 0.386 and 0.407.
For LCCPICGFTCTQKGNLLRHIKL [46L_47C_49P_50I_52G_53F_54T_55C_67L_, Q9UKT9] the same measures were 2.3, 2.71, 3.14 and 3.38.
Turning to LDCPICGFTCTQKGNLLRHIKL [46L_47D_49P_50I_52G_53F_54T_55C_67L_, Q9UKT9], the “log2 fold change of degron read counts” value under setting [1] was 1.14, the “log2 fold change of degron read counts” value under setting [2] was found to be 0.297, the “log2 fold change of degron read counts” value under setting [3] is 1.7 and the “log2 fold change of degron read counts” value (compound: thalidomide) came out at 2.41.
For LNCPICGFTCTQKGNLLRHIKL [46L_47N_49P_50I_52G_53F_54T_55C_67L_, Q9UKT9] the same measures were 2.24, 1.48, 1.4 and 1.99.
